The values below come from ChEMBL document CHEMBL1157539, “Thousands of chemical starting points for antimalarial lead identification” (Nature, 2010).

SMILES strings stand for the structures.

The test system of this assay is Plasmodium falciparum. The assay can be described thus: GSK_TCMDC: Inhibition of Plasmodium falciparum 3D7 in whole red blood cells, using parasite LDH activity as an index of growth. Test compounds present at 2uM. Type of assay: functional.
For the compound `CC(C)(C)OC(=O)NCc1ccc(Nc2nnc(-c3cccc(C(=O)NCCC(c4ccccc4)c4ccccc4)c3)o2)cc1`, the Inhibition (as a rule, the change of the read-out against control, counted positive when it falls) came out at 100%.

Compound `Clc1ccccc1CNc1noc(-c2sccc2Br)n1` gave an Inhibition of 97%.

As to `COC(=O)C(NC(=O)c1ccc(-c2ccc(-c3nc4ccccc4[nH]3)s2)cc1)c1ccc(O)cc1` (configuration not stated), the Inhibition turned out to be 83%.

Compound `NCC1CCCN1Cc1cccc(-c2ccc(-c3nc4cc(C(F)(F)F)ccc4[nH]3)s2)c1.O=C(O)C(F)(F)F` (configuration not stated) yielded an Inhibition of 100%.

Regarding `CC(C)(C)c1ccc(NC(=O)c2cccc(CN3CCN(Cc4cccc(O)c4)CC3)c2)cc1.O=C(O)C(F)(F)F`, the Inhibition is reported as 92%.

In turn, `Cl.Nc1c2c(nc3ccc(NC(=O)Cc4ccccc4)cc13)CCCC2` displayed an Inhibition of 100%.

Compound `Cc1ccc(O)c(-c2cc(C(=O)Nc3ccc(S(=O)(=O)N4CCCCCC4)cc3)[nH]n2)c1` returned an Inhibition of 100%.

`COc1cc2ncnc(Nc3ccc4nc(-c5ccccc5)[nH]c4c3)c2cc1OC.Cl` returned an Inhibition of 92%.

`CCCCCCCn1c(=N)n(CC(O)c2ccc(Cl)c(Cl)c2)c2ccccc21.Cl` (configuration not stated): the Inhibition is listed as 98%.

Turning to `CCN1CCC(N(Cc2ccc(-c3ccc(C(F)(F)F)cc3)cc2)C(=O)Cn2nc(C)c(=O)cc2SCc2ccc(F)cc2)CC1.O=C(O)C(O)C(O)C(=O)O`, the Inhibition worked out at 94%.

`COc1ccc(CNCc2cccc(-c3cccc(-c4nc5cc(F)ccc5[nH]4)c3)c2)cc1.O=C(O)C(F)(F)F` had an Inhibition of 100%.

Compound `O=C(NCCc1ccccc1)N(Cc1ccccc1-c1ccc(CNC2CCCC2)cc1)C1CCN(Cc2ccccc2)CC1.O=C(O)C(F)(F)F` showed an Inhibition of 96%.
